{"source": "the supplement of paper PMC6555819", "data": [{"system": "VDR:RXRa (NR concentration 270 nM, RXRa partner concentration 90 nM)", "experiment": "PBM binding z-score (relative to random genomic background probes); higher = stronger binding; sequences stand for … in GC…GCGATTGACAGCGTAGAATGAAGG", "protocol": "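Protein-binding microarray (Agilent 4x180K custom design, double-stranded 60-nt probes: 5' GC cap, 34-nt variable region, 24-nt constant primer region; full probe sequence given). Purified or IVT nuclear receptor:RXRα heterodimers (3:1 NR:RXRα, mostly 270:90 nM) or homodimers were incubated for 1 h in PBS with 2% milk and no ligand, then detected with Alexa488 antibodies. Fluorescence from o1-orientation probes (~5 replicates averaged) was converted to z-scores against 500 random hg19 background probes. Variable regions are seed direct-repeat (DR0–DR5) sites, all their single-nucleotide variants and half-site ablations.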", "values": [{"sequence": "ATCTCTAGGTAAAGATTGTTCAGTGAATGCAAAT", "PBM binding z-score": 0.327}, {"sequence": "CATACAGGGTCAGCCAGGCCAGAGTAGGGACGGC", "PBM binding z-score": 4.58}, {"sequence": "ACTCGGCGGACAAAGGTCAGAGCTACGCCAGTGA", "PBM binding z-score": 2.44}, {"sequence": "CTCGAAAGGTCGGTTGAGGTGAGTATGCGGATAA", "PBM binding z-score": 2.15}, {"sequence": "TAGCCTAGGTCATTCAGGGGCCATTATAGAAAGC", "PBM binding z-score": 4.23}, {"sequence": "ATGTCTAGGTAACCAAGTTCAGTGAATGCCGAAC", "PBM binding z-score": 3.97}, {"sequence": "AGAATGAGGTTATACGTAGATCAGGAAAGAAAGT", "PBM binding z-score": 1.51}, {"sequence": "TATACAGGGTCAAAGCCCAGAGTACGAATGTCGA", "PBM binding z-score": 4.41}, {"sequence": "CAAACTAGGTCACCGGAAGGTTAAAGTCCGCATG", "PBM binding z-score": 4.29}, {"sequence": "GTACCAAGGTGAATAGCTCGTTGATGAGTAGGCG", "PBM binding z-score": -0.223}, {"sequence": "AATACAGGGTCATCGTAGGCCCGAGTACGCACAG", "PBM binding z-score": 4.95}, {"sequence": "AGAATGAGGTGAAGATCAGGGAAACAGAATACAT", "PBM binding z-score": 0.178}, {"sequence": "GGAACGAGTGCAAAGTTGATAGCATCTGTCGACG", "PBM binding z-score": 1.49}, {"sequence": "CGAACTAGGTCAGGACAGGACAGTGAAGGATGAT", "PBM binding z-score": 0.943}, {"sequence": "GATACAGGGTCAAGGCCAGAGTGCGCGTATTGAT", "PBM binding z-score": 4.23}, {"sequence": "CTCCCAAGGTGAACAAGGTCGTTGATTACTATTC", "PBM binding z-score": 6.09}, {"sequence": "CCTAGTTGGTCCAGGTCACACACGCTATAGGTAC", "PBM binding z-score": 2.54}, {"sequence": "ATCTATAGGTAACCAAGTTCAGTGAATGCCGAAC", "PBM binding z-score": 5.03}, {"sequence": "AGTCAAAGATCAGGACGAGGTAACGTAAAGCACG", "PBM binding z-score": -0.216}, {"sequence": "TTTATTAGTTGATTAGGGCAACCGAAACAGCGGA", "PBM binding z-score": 0.643}, {"sequence": "CGGCCAAGGTCAATGCTAGGTCAGTGAAAGCATT", "PBM binding z-score": 4.95}, {"sequence": "CCTTACGGGTCACTCCAGGTTAAAGCATCGGAGT", "PBM binding z-score": 4.34}, {"sequence": "CCGACTGGGGCAAAGGTGACCATACTCAGTACGA", "PBM binding z-score": 0.389}, {"sequence": "GCTCGGAGGACAAGGTTAGAGCTTTGTCCGTAGA", "PBM binding z-score": -0.341}, {"sequence": "CCGACCGGGGCATAAGGTTACCATAAGCCAGCCC", "PBM binding z-score": 0.666}, {"sequence": "TCGAGTAGGTTACCAACGGGGCATTCAGCTTTCT", "PBM binding z-score": 0.126}, {"sequence": "CCTCGGAGGACAACAGGAGTTCAGAGCTGCCAGA", "PBM binding z-score": 1.14}, {"sequence": "TCTTGTAGATCAGCTGGTTAAGAAAGCTGGCCAA", "PBM binding z-score": -0.152}, {"sequence": "AGAATGAGGTTAGTAAGATCAGGGAATTGCGGTC", "PBM binding z-score": 0.837}, {"sequence": "TCTTGTAGATCAAGCAGGTTAAGAATGCCTGAGT", "PBM binding z-score": 0.48}, {"sequence": "ATCGAAAGGTCGAGGTGAGTATCGAGAAAGGGAA", "PBM binding z-score": 2.57}, {"sequence": "TCTAGCAGGCCAGAGTGTCACTCAAGAGGTACGG", "PBM binding z-score": -0.00537}, {"sequence": "GCGACTGGCGCATCAGCAGGTTACCATAACTTAA", "PBM binding z-score": -0.625}, {"sequence": "GCTGCTAGGTCAACTGACGGTCAGCTAAAGCTCG", "PBM binding z-score": 1.88}, {"sequence": "CCAGACAGGTGAGAAGGCAACTCAGCCTCGATTA", "PBM binding z-score": -0.345}, {"sequence": "TCTTGTACATCAATAGAGGTTAAGAAAGTGCGCT", "PBM binding z-score": 2.07}, {"sequence": "ACTATTAGTTGAGACCAGGGCAACCGATAGGTTG", "PBM binding z-score": -0.036}, {"sequence": "ATATGTAGGTTACATCCGGGCCATTCAGGCTATG", "PBM binding z-score": 0.659}, {"sequence": "TGTCAAAGTTCAAAGGTAACGCAAGTATCCACAC", "PBM binding z-score": 5.17}, {"sequence": "CCGAATGGGGCAGAAAGGTTACCATACCATCCGG", "PBM binding z-score": 1.33}]}]}
